Data published in PubChem BioAssay AID1530 (NMMLSC, 2009).
Where “and” joins values, the source holds several entries; their conditions need not be identical. Equal values may be shown once. Among all 290,000 compounds or so, about 1,000 (0.34%) were called active. Shown is part of a subset that was picked to be rich in actives. Values without a mark were called inactive. Cut-off read from the data, not from the text of the source: active = percent response above about 24% (passing the limit was not always enough); inactive = the rest.

Each compound was assayed on MEKK2 (MAP3K2) mutant PB1 domain binding to MEK5, human (assay: MEK5 binding signal on mutant MEKK2 PB1, primary screen, biochemical, multiplex bead flow cytometry, Alexa488-MEK5 (AID 1530)). Conditions: at 10 µM, active compounds read high.

| Compound | percent response |
| --- | --- |
| COc1cc2c(cc1OC)C(C)N(S(=O)(=O)c1cnc(Cl)c(Cl)c1)CC2 (stereo unspecified) | 10% |
| O=C(c1ccco1)N1CCN(Cc2cccc(C(F)(F)F)c2)CC1 | 5% |
| O=C(NCCN1CCOCC1)[C@H](Cc1ccccc1)N1C(=O)c2ccccc2C1=O | 26% (active) |
| Cc1nc(-c2ccccc2)sc1C1(C)CC(c2cccnc2)=NO1 (stereo unspecified) | -3% |
| COc1ccc(-c2ccc(CNCCCN3CCOCC3)o2)cc1Cl | 2% |
| NS(=O)(=O)c1ccc2nc(NC(=O)C3=COCCO3)sc2c1 | -4% |
| O=C(CP(=O)(c1ccccc1)c1ccccc1)N1CCOCC1 | -5% |
| Cc1ccc(NC(=O)CCNS(=O)(=O)c2ccc3c(c2)oc(=O)n3C)cc1C | 3% |
| O=C(NCCc1ccc(Cl)cc1)C1CC(=O)N(C2CCCCC2)C1 (stereo unspecified) | -5% |
| CC(C)CC(=O)N1CCN(Cc2cccc(Cl)c2)CC1 | 9% |
| Cn1c(=NC(=O)c2cnccn2)sc2ccccc21 | 10% |
| CN(C)CCCN(C(=O)c1ccc(S(=O)(=O)N2CCCCCC2)cc1)c1nc2ccc(Br)cc2s1 | 61% (active) |
| Cn1c(=NC(=O)CSCC(=O)N2CCOCC2)sc2ccccc21 | 25% (active) |
| Cc1ccc(S(=O)(=O)c2c[nH]c3ccc(C)cc3c2=O)cc1 | 3% |
| CCC(=O)c1ccc(OCC(=O)Nc2ccc3nc(C)sc3c2)cc1 | -22% |
| CCCCCCCCCCOC(=O)Cn1c(COc2ccc(C)cc2)[n+](C)c2ccccc21 | 91% (active) |
| O=C(NNS(=O)(=O)c1ccc([N+](=O)[O-])cc1)C1CCCCC1 | 7% |
| COCCCNC(=O)/C(C#N)=C/c1c(N2CCCCCC2)nc2ccccn2c1=O | 5% |
| COc1ccc(OC)c(NC(=O)C2CCCN2S(=O)(=O)c2cccc3nsnc23)c1 (stereo unspecified) | 2% |
| Fc1ccc(-c2ccc(CNCc3ccccn3)o2)cc1Cl | 25% (active) |
| CCC1=Nc2cc(C(=O)NCCN3CCCC3)ccc2Sc2ccc(C)cc21 | 15% |
| O=C(CC1SCCNC1=O)Nc1ccc(Cl)cc1 (stereo unspecified) | -10% |
| CCCNC(=O)COc1coc(CN2CCN(Cc3ccccc3)CC2)cc1=O | 10% |
| Cc1ccc(C)c(S(=O)(=O)Nc2cccc(-n3cnnn3)c2)c1 | -1% |

| Compound | percent response |
| --- | --- |
| COc1ccc(NC(=O)CCNS(=O)(=O)c2ccc3c(c2)c(=O)n(C)c(=O)n3C)cc1OC | 56% (active) |
| Cn1c(=O)c2cc(S(=O)(=O)NCCC(=O)Nc3ccc(F)cc3F)ccc2n(C)c1=O | -8% |
| COc1ccccc1CCNC(=O)CSc1nnc2ccc(-c3cccnc3)nn12 | 6% |
| CN1CCN(/N=C/c2ccc(C#N)cc2)CC1 | 134% (active) |
| Cc1ccc(C(NC(=O)N2CCCC2)C(Cl)(Cl)Cl)cc1F (stereo unspecified) | -1% |
| CCN1CCN(CCNC(=O)c2ccc(/C=C3/Sc4ccccc4N(Cc4cccc(C)c4)C3=O)cc2)CC1 | 59% (active) |
| COC(=O)Nc1ccc(S(=O)(=O)Nc2cc(OC)nc(OC)n2)cc1 | 7% |
| Nc1nc(-c2sc3nc4c(cc3c2N)CCCC4)nc(N2CCOCC2)n1 | -8% |
| C=CCC1=C/C(=C\c2c(N)n3nc(CC(=O)N4CCOCC4)sc3nc2=O)C=C(OC)C1=O | -5% |
| COc1ccc(-n2nc(C(=O)NCC(=O)N3CCCCCC3)c3ccccc3c2=O)cc1Cl | 6% |
| O=C(NC(Cc1ccc(O)cc1)C(=O)O)/C(=C/c1ccccc1)NC(=O)c1ccccc1 (stereo unspecified) | 4% |
| OC(CNCc1ccc2c(c1)OCO2)COc1ccccc1 (stereo unspecified) | -5% |
| CC1CCCC(C)N1C(=O)CSc1nnnn1C1CCCC1 (stereo unspecified) | -3% |
| CC1COc2ccccc2N1C(=O)c1ccc(F)cc1 (stereo unspecified) | 1% |
| CCOc1ccc(C(=O)NCCCN2CCCC2=O)cc1 | 8% |
| Cn1c(Nc2cccc(Cl)c2)nc2ccccc21 | 4% |
| CCn1c(=N)n(CC(=O)c2cccc(OC)c2)c2ccccc21 | -9% |
| Cc1c(NC(=O)c2cc(-c3ccc(Br)cc3)on2)c(=O)n(-c2ccccc2)n1C | 4% |
| CNc1nc2c(C)cccn2c(=O)c1C=Nc1ccc(OC)cc1 | 0% |
| O=C(CN1CCN(C(=O)c2ccco2)CC1)Nc1ccc(Cl)c(C(F)(F)F)c1 | 24% (active) |
| COC(=O)Cn1c(=NC(=O)CSCC(=O)Nc2cc(C)on2)sc2ccccc21 | 8% |
| O=C(NC1CCN(S(=O)(=O)c2ccc(F)cc2)CC1)c1ccccc1 | 4% |
| CC(=O)Nc1cccc(NC(=O)CSc2nccn2Cc2ccc(F)cc2)c1 | -1% |
| O=S(=O)(Oc1ccccc1C(=S)N1CCOCC1)c1ccc(Cl)cc1 | 7% |

| Compound | percent response |
| --- | --- |
| CCCC(=O)N1CCN(c2nnc(-c3ccc(C)cc3)c3ccccc23)CC1 | 0% |
| Cc1cc(=O)[nH]c(SCc2cc(Cl)ccc2OC(F)F)n1 | 1% |
| COc1ccc(CCN(C)C(=O)C2CCCN(Cc3ccc(OC)c(OC)c3)C2)cc1OC (stereo unspecified) | 3% and 10% |
| COc1ccc(NC(=O)CCC(=O)Nc2nnc(C3CCCCC3)s2)cc1 | 1% |
| O=c1[nH]c(N2CCOCC2)nc2ccccc12 | 5% |
| CCCc1nnc(SCC(=O)N2C(C)CCCC2C)n1CC (stereo unspecified) | 1490% (active) |
| Cc1cccc(NC(=O)Cc2ccc(Br)cc2)n1 | 4% |
| Cc1ccc(C)c(OCCC(=O)OCC(=O)N2CCN(c3ccccc3)CC2)c1 | -5% |
| Cc1ccc(NC(=S)N(CCN2CCCCC2)Cc2ccco2)cc1C | -3% |
| CCCCOC(=O)Cn1c(=N)n(CCN(CC)CC)c2ccccc21 | 1% |
| COc1cc(CNCc2ccc(OC)c3ccccc23)cc(OC)c1OC | 6% |
| c1ccc(Nc2nc(N3CCOCC3)c3ccccc3n2)cc1 | 38% (active) |
| C/C(=N\NC(=O)c1ccoc1C)c1ccccc1O | 3% |
| CN(C)CCCNC(=S)NCc1ccc(Cl)cc1 | 13% |
| Cc1cccc(CCNC(=O)Cn2ncc3c([nH]c4ccc(C)cc43)c2=O)c1 | -4% |
| COc1cccc2sc(N(CCCN(C)C)C(=O)CCS(=O)(=O)c3ccccc3)nc12 | 6% |
| COc1ccc(C)cc1N(C(=O)Cn1nnc(-c2ccc(C)o2)n1)C(C(=O)NC1CCCC1)c1ccncc1 (stereo unspecified) | -2% |
| Cc1ccc2c(c1)C1CN(C)CCC1N2C(=O)c1ccccc1NS(=O)(=O)c1ccc(F)cc1C (stereo unspecified) | -2% |
| CC1=C(C)CC(C(=O)NNC(=O)c2ccccc2O)C(C(=O)O)C1 (stereo unspecified) | 16% |
| CC(C)CC(=O)c1c[nH]c(C(=O)NCc2ccccc2)c1 | 10% |
| CC1CCN(CC(=O)Nc2nccs2)CC1 | 3% |
| COc1ccc(CCNC(=O)C2CCCN2C(=O)Nc2ccccc2)cc1OC (stereo unspecified) | 5% |
| COc1cc(C2/C(=C(\O)c3ccc4c(c3)CC(C)O4)C(=O)C(=O)N2c2nnc(C)s2)cc(OC)c1OC (stereo unspecified) | 1% |
| CC(NS(=O)(=O)c1ccc(Br)cc1)C(=O)NCC1CCCO1 (stereo unspecified) | 4% |

| Compound | percent response |
| --- | --- |
| CCOc1ccc(N(CC)S(=O)(=O)c2cccc3nsnc23)cc1 | 2% |
| COc1ccc(Br)cc1CN(C)CC(=O)Nc1cc(Cl)cc(Cl)c1 | 1% |
| CN1CCN(/N=C/c2ccc(-c3ccc([N+](=O)[O-])cc3)o2)CC1 | -2% |
| O=C(NCCCN1CCCCCC1)C1CC(=O)N(C2CCCC2)C1 (stereo unspecified) | 31% (active) |
| CCCn1c(=N)n(CC(=O)c2ccc(Cl)c(Cl)c2)c2ccccc21 | 29% (active) |
| O=C(CC1SCCNC1=O)Nc1ccc(Cl)c(Cl)c1 (stereo unspecified) | 174% (active) |
| CCCN(CCC)c1nc2c(C)cccn2c(=O)c1/C=C1/SC(=S)N(Cc2ccco2)C1=O | 147% (active) |
| CCOC(=O)C1Nc2ccc(C(F)(F)F)cc2C2C=CCC12 (stereo unspecified) | 0% |
| O=C(CSc1ccc(-c2ccc(Br)cc2)nn1)NCC1CCCO1 (stereo unspecified) | 6% |
| Cc1cccc(-c2nc3ccc(C(=O)NCCN4CCN(C)CC4)cc3nc2-c2cccc(C)c2)c1 | 34% (active) |
| CC1CCN(C(=O)CCc2nnc3ccc(NCc4ccco4)nn23)CC1 | 0% |
| CNC(C)C#Cc1ccc2sc3cc(OC)c(OC)cc3c(=O)c2c1 (stereo unspecified) | 13% |
| Cc1cccc(S(=O)(=O)N2CN(CC3CCCO3)c3nc4ccccc4nc32)c1 (stereo unspecified) | 1% |
| CCOc1cc(CN2CCN(C(=O)CC(C)C)CC2)ccc1OC | 2% |
| Cc1ccc2c(C)c(C(=O)N3CCN(c4ccncc4)CC3)oc2c1C | 30% (active) |
| CC(=O)c1cccc(OCc2cc(C(=O)NC(C)Cc3cccnc3)no2)c1 (stereo unspecified) | 10% |
| COc1ccc(NC(=O)C2=CC(c3ccc(OC)c(OC)c3)=NS(=O)(=O)N2C)cc1 | -4% |
| COc1ccc(Cn2c(=S)[nH]c3cc(C(=O)N4CCCCC4)ccc3c2=O)cc1 | -5% |
| CCN(CC)CCN(C(=O)c1ccc(S(=O)(=O)N2CCOCC2)cc1)c1nc2cc3c(cc2s1)OCCO3 | 11% |
| CN(C)S(=O)(=O)c1ccc(N/C=C(\[N+](=O)[O-])S(=O)(=O)c2ccccc2)cc1 | -3% |
| C/C=C/C(=O)OCc1csc(CC(=O)Nc2ccccc2C)n1 | -6% |
| Cc1c(CCO)sc[n+]1CC(=O)OC12CC3CC(CC(C3)C1)C2 | 0% |
| Cc1ccc(NC(=S)N(CCCN2CCCC2)Cc2cccn2Cc2ccc(Cl)cc2)cc1 | 57% (active) |
| COc1ccc(C=C(C#N)C#N)c(CSc2ccccn2)c1 | 11% |
